KB-V1 MDR tox = qHTS assay for MDR1-selective chemotherapeutics: Primary screen using the drug-selected MDR subline cells KB-V1; KB-V1 MDR cells viability, CellTiter-Glo, 72 h; Potency, µM (titrated, usually from 46.1 µM), most hits filed as cytotoxic; 400,000 compounds, 3.4% hits; AID 1347076, 2019; also: nearly all actives have a fitted effect of over 60% in size
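Cytotoxicity via CellTiter-Glo luminescence after 72 h compound exposure at 37 degrees C. Cells: drug-selected KB-V1 line, DMEM phenol-red free plus 10% FBS. Compounds tested at multiple concentrations; normalized data fitted to concentration-effect curves.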
HT1080 IDH1KD tx = qHTS for induction of synthetic lethality in tumor cells producing 2HG: qHTS for the HT-1080-IDH1KD cell line; HT-1080 IDH1 knockdown viability, ATP luminescence, 48 h; Potency, µM (titrated, usually from 46.1 µM), for inactives: top-dose activity, negative = toxicity, usual class: cytotoxic; 360,000 compounds, 2% hits;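 also: 0% = DMSO wells and -100% = cell-free medium wells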
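Viability of IDH1-knockdown HT-1080 fibrosarcoma cells was assessed by CellTiter-Glo after 48 h at 37 °C with titrated compound; concentration-effect curves were classified by fit quality and response size.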
TDP1 cell noCPT = qHTS for Inhibitors of human tyrosyl-DNA phosphodiesterase 1 (TDP1): qHTS in cells in absence of CPT; Potency, µM (series often up to 46.2 µM), inactives show top-dose activity change, negative = growth inhibition, actives largely listed as inhibitors; 420,000 compounds, 15% hits; DT40 Tdp1-/- hTDP1 cells, no CPT, ATP luminescence, 48 h; also: nearly all actives have a fitted effect of over 55% in size
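DT40 Tdp1-/-;hTDP1 cells, no CPT (DMSO vehicle only), 400 cells/well; compounds pin-transferred; ≥48 hr, 37 °C; CellTiter-Glo 30 min RT dark, luminescence read.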
TDP1 cell CPT = qHTS for Inhibitors of human tyrosyl-DNA phosphodiesterase 1 (TDP1): qHTS in cells in presence of CPT; Potency, µM (highest dose often 46.2 µM), for inactives: at the top dose activity change, negative = growth inhibition, usual class: inhibitors; chicken DT40 Tdp1-/-;hTDP1 cells + 20 nM CPT, ATP luminescence, 48 h; 420,000 compounds, 12% hits; also: nearly all actives have a fitted effect of over 55% in size
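Cell growth measured by CellTiter-Glo luminescence after a minimum 48 h, 37 C compound exposure with 20 nM CPT in Tdp1-knockout DT40 cells stably expressing hTDP1, seeded 400/well; qHTS titration format.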
HT1080NT lethal = qHTS for induction of synthetic lethality in tumor cells producing 2HG: qHTS for the HT-1080-NT fibrosarcoma cell line. 360,000 compounds, 1.6% hits. Potency, µM (titrated, usually from 46.1 µM), for the others: at the highest dose activity, negative = less viability, hits mostly cytotoxic. HT-1080-NT fibrosarcoma viability, CellTiter-Glo ATP luminescence, 48 h. AID 686970, 2013;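 also: NT is the 2HG producing partner of a matched IDH1 knockdown line; 0% = DMSO-treated cells and -100% = media-only wells without cells; nearly all actives have a fitted effect of over 55% in size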
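Compounds were tested in concentration-response format on HT-1080-NT cells for 48 hours at 37 degrees C. Cell viability came from CellTiter-Glo luminescence; curves were classified by r2, response magnitude and activity.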
KB-3-1 cytotox = qHTS assay for MDR1-selective chemotherapeutics: Primary screen using the parental adenocarcinoma cell KB-3-1; KB-3-1 viability, CellTiter-Glo ATP luminescence, 72 h; Potency, µM (highest dose often 46.1 µM), most hits filed as cytotoxic; 400,000 compounds, 1.4% hits; AID 1347075, 2019; also: nearly all actives have a fitted effect of over 60% in size
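Cells are dispensed, compounds pinned in, plates held at 37 °C for 72 h, then CellTiter-Glo is added and luminescence read after 10 minutes. Cell line: parental KB-3-1 in phenol-red-free DMEM, 10% FBS.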
Starred values were filed as active, the others as inactive; i = inactive; u = inconclusive; x = no result shown; [ ] = remark or other dose. Most compounds without a hit are left out; they make up all but 19% or so of the library. Calls follow the shape of the dose curve; as a rule, active = well fitted curve in the direction sought with a large enough effect; inconclusive = small, poorly fitted or top-dose-only effect, or another doubt; inactive = no such curve, though single readings can be large; an effect the other way counts as inactive or inconclusive. Unless noted, % is scaled to controls: 0 for no effect and ±100 for the full control effect; potency is read from the fitted curve at half-maximal effect.

SMILES | KB-V1 MDR tox | HT1080 IDH1KD tx | TDP1 cell noCPT | TDP1 cell CPT | HT1080NT lethal | KB-3-1 cytotox
CC/C(C)=N\Nc1nc(-c2cc3cc(OC)ccc3oc2=O)cs1 | i | 15µM* | 18µM* | u | u | i
Cc1oc(-c2ccoc2)nc1CN(Cc1ccccc1)CC1CC1 | i | 3% | -1% | -8% | 15% | i
COc1ccc(C(=O)N2CCC3(CCCN(Cc4ccc(C#N)cc4)C3)CC2)cc1 | x | x | 18µM* | -26% | x | x
Cc1ccc(C2C3=C(CCCC3=O)N=C3c4ccccc4C(=O)C32)cc1 (configuration not stated) | i | u | u | -1% | -28% | i
CC[C@@H](C)C(NC(=O)OC(C)(C)C)c1cn([C@@H](Cc2cc3ccccc3[nH]2)C(=O)N2CCN(C(=O)OC(C)(C)C)CC2)nn1 (some centres not stated) | u | -1% | 23µM* | 23µM* | -12% | u
CC(=O)Nc1ccc(NC(=O)C(c2ccccc2)N2Cc3ccccc3C2=O)cc1 (configuration not stated) | x | x | 2% | 9% | x | x
CCN1C(=O)c2cccc3c(S(=O)(=O)N(C(=O)c4ccncc4)c4ccc(OC)cc4)ccc1c23 | u | 0% | u | u | 1% | i
CC(C)OCCCNC(=O)c1cc(S(=O)(=O)N2CCc3ccccc32)cn1C | i | -2% | -24% | -3% | 0% | i
CCn1c(SCC(=O)N2CCc3ccccc32)nnc1-c1c[nH]c2ccccc12 | u | -1% | 21µM* | u | -4% | u
COc1ccccc1N(CC(=O)Nc1ccccc1)S(=O)(=O)c1cccs1 | i | -1% | u | -23% | -5% | i
Cc1cn([C@H]2C[C@H](F)[C@@H](CO)O2)c(=O)[nH]c1=O | x | x | 17µM* | 6.7µM* | x | x
O=C(Nc1ccccc1)/C(=C/c1ccccc1)c1ccccc1 | u | -1% | 12µM* | u | 5% | i
COc1cccc(NC(=O)CN(C)C(=O)c2ccc(S(=O)(=O)Nc3ccccc3F)cc2)c1 | i | -11% | -17% | -16% | -3% | i
O=S(=O)(c1cccc(F)c1)N1CCN(c2nc(-c3cccs3)nc3ccccc23)CC1 | i | x | u | u | x | i
Cc1ccccc1OCC(=O)Nc1cc(C)c(O)c(-c2nc3ccccc3o2)c1 | i | x | u | 10µM* | x | i
Cc1cccc(N2CCN(C(=O)/C=C/c3cccs3)CC2C)c1 (configuration not stated) | u | -7% | 15µM* | u | -9% | i
COc1ccc(CC(=O)Nc2c(C(=O)N3CCN(c4ccccc4OC)CC3)oc3ccccc23)cc1OC | i | -14% | 23µM* | u | -14% | u
O=C(NC1CCCC1)C(c1ccccc1F)N(C(=O)c1csnn1)c1ccccc1 (configuration not stated) | u | -2% | -12% | -4% | 7% | i
O=S(=O)(N=C1C=CC(=NS(=O)(=O)c2ccccc2)c2ccccc21)c1ccccc1 | i | u | 6.5µM* | 7.3µM* | -15% | u
CCNc1nc(C)c2cc(Br)c(=O)n(CC)c2n1 | 6.5µM* | 2.1µM* | 2.9µM* | 3.7µM* | 2.9µM* | u
O=C(c1ccc(Cl)c(Cl)c1)N(Cc1ccco1)c1ccc(O)cc1 | u | u | u | u | u | i
O=C(C1CCC1)N1CCc2cc(S(=O)(=O)N3CCCCC3)ccc21 | i | 10% | u | u | 4% | i
Nc1cc(S(=O)(=O)N2CCCCC2)ccc1N1CCOCC1 | i | -2% | u | -27% | -2% | i
Cc1cccc(C(=O)N[C@H](C(=O)Nc2nc3ccccc3[nH]2)C(C)C)c1 | u | 5.8µM* | 3.7µM* | 3.3µM* | 5.8µM* | 5.2µM*
Cc1ccc(CN2CCN(/N=C/c3cc(Br)cc(Br)c3O)CC2)cc1 | i | 0% | 21µM* | u | 3% | i
SMILES | KB-V1 MDR tox | HT1080 IDH1KD tx | TDP1 cell noCPT | TDP1 cell CPT | HT1080NT lethal | KB-3-1 cytotox
COc1ccc(C(Nc2cc(C)ccn2)c2ccc3ccc(C)nc3c2O)cc1 (configuration not stated) | i | -8% | u | u | -20% | i
Nc1ncnc2c1ncn2[C@@H]1O[C@H](CNCc2ccc(OCC(=O)Nc3nccs3)cc2)[C@@H](O)[C@H]1O | i | 6% | -7% | -14% | -1% | i
CCOc1ccc(NC(=O)CN(C)C(=O)C2CCCO2)cc1OCC (configuration not stated) | i | 8% | 5% | 4% | 6% | i
C[C@@H]1CCC(=O)N(C[C@@H](C)CSc2ccc(Br)cc2)CC1 | u | -14% | 18µM* | u | 0% | i
O=C(N/N=C/c1ccc2ncccc2c1)c1cc(-c2cccs2)nc2ccccc12 | u | 0% | 3.3µM* | 2.9µM* | 27% | u
COc1ccccc1CNC(=O)c1cnn(-c2ccc(F)cc2F)c1C1CCN(C(=O)OC(C)(C)C)CC1 | i | x | u | 16µM* | x | i
CCOCCCN(C(=O)Cn1nnc(-c2ccc(OC)c(OC)c2)n1)C(C(=O)NCC1CCCO1)c1ccc(F)cc1 (configuration not stated) | i | 0% | u | u | -7% | i
Cc1ccc(NC(=O)CCN2C(=O)NC3(CCCC3)C2=O)c(C)c1 | i | -3% | 3.3µM* | -2% | 0% | i
CCCCCOC(=O)Cc1c(O)c2ccccc2n(C)c1=O | i | 7% | 16µM* | 16µM* | -4% | i
CCc1nc(N2CCN(C(=O)c3ccccc3)CC2)c(C#N)c2c1COC(C)(C)C2 | u | -6% | 15µM* | 18µM* | -3% | u
CNC[C@H](Cc1ccccc1)NC[C@@H](Cc1cccc2ccccc12)NCCc1ccc(C)cc1 | u | u | 15µM* | 18µM* | u | 7.3µM*
O=C(OCC(=O)N1CCCC1)c1ccccc1C(=O)c1ccccc1 | u | 6% | 2% | -11% | 0% | i

Source: PubChem (National Center for Advancing Translational Sciences (NCATS))
